Data taken from the supplement of paper PMC10849652.
Of roughly 8,800 targets only a part is listed; those with a hit were picked by preference. About 0.5% of all pairs of compound and target were hits. Unmarked numbers belong to inactive results.

Assays:
Experiment in all cases: log2 fold change, soluble protein after heating vs DMSO (PISA); higher = thermal stabilisation; K562 lysate, 10 uM; active = over 0.2 and 3.5 SD of the protein, either way, in both replicates (recomputed)
[1] = compound: C1=CC=C(C=C1)[C@H](COC2=CC3=C(C=C2)NC(=O)N3)NC(=O)C4=CC=CN(C4=O)CC5=CC(=C(C=C5)F)F
Method in brief: (§1)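 A 30 min treatment with 10 μM compound was applied to crude K562 extract at 1 mg/mL protein in PBS pH 7.4 with 1 mM MgCl2. Heating for 3 min spanned 48°C-58°C, after which aliquots were pooled, adjusted to 0.5% NP-40 at 4°C and spun at 21,000xg for 90 min. TMTpro 16plex LC-MS/MS of the supernatant, with channel sums equalised, gave values recorded as log-two fold change in thermal stability against solvent controls, from duplicates.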

[2] = compound: CC1=C(SC2=C1C(=N[C@H](C3=NN=C(N32)C)CC(=O)N)C4=CC=C(C=C4)Cl)C
Method in brief: as §1

[3] = compound: CC1=C2C(=CC=C1)N=C(N(C2=O)C3=CC=CC=C3C)CN4C=NC5=C(N=CN=C54)N
Method in brief: as §1

[4] = compound: Cc1sc2c(c1C)C(c1ccc(Cl)cc1)=N[C@@H](CC(=O)OC(C)(C)C)c1nnc(C)n1-2
Method in brief: as §1

[5] = compound: c1ccc([C@@H]2C[C@H]2NC2CCNCC2)cc1
Method in brief: as §1

Sequence of UniProt P37268 (P37268 whole entry, looked up): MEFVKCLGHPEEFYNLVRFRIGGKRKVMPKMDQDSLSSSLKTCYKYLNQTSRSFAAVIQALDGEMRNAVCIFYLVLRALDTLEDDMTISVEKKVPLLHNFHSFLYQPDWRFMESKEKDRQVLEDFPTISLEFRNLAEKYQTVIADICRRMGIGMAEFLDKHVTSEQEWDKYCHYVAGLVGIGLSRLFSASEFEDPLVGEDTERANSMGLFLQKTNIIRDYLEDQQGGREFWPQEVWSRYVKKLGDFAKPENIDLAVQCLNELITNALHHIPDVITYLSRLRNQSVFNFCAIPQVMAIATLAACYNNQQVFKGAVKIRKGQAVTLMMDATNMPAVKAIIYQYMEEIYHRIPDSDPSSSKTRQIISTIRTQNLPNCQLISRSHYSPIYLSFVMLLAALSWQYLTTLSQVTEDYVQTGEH
Sequence of UniProt O95466 (O95466 whole entry, looked up): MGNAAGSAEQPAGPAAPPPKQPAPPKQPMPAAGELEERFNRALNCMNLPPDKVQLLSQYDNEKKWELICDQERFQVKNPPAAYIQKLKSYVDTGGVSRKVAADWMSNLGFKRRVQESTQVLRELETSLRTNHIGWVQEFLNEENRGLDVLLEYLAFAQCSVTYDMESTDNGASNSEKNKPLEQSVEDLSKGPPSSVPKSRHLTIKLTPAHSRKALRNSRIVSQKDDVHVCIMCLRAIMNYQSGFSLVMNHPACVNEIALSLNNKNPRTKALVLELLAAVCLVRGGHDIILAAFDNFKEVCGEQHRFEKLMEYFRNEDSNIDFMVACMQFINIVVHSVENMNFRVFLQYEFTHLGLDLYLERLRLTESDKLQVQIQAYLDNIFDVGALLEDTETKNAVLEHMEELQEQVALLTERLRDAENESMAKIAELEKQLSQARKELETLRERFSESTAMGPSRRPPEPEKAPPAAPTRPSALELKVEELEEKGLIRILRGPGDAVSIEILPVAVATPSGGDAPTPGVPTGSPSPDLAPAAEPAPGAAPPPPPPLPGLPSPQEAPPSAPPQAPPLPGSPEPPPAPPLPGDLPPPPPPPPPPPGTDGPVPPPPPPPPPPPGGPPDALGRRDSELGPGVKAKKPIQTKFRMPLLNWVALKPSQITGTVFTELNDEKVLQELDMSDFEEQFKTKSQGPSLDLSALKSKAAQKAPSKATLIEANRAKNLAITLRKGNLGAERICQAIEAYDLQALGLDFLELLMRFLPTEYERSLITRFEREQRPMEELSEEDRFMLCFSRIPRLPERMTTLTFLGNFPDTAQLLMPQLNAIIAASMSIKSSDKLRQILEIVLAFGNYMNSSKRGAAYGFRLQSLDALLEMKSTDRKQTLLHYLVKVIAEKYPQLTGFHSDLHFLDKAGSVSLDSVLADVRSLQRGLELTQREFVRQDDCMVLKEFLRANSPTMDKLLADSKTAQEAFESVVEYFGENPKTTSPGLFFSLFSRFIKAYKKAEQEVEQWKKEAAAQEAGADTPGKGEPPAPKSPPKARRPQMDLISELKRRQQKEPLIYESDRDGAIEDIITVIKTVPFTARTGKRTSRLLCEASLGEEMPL
Sequence of UniProt O60645 (O60645 whole entry, looked up): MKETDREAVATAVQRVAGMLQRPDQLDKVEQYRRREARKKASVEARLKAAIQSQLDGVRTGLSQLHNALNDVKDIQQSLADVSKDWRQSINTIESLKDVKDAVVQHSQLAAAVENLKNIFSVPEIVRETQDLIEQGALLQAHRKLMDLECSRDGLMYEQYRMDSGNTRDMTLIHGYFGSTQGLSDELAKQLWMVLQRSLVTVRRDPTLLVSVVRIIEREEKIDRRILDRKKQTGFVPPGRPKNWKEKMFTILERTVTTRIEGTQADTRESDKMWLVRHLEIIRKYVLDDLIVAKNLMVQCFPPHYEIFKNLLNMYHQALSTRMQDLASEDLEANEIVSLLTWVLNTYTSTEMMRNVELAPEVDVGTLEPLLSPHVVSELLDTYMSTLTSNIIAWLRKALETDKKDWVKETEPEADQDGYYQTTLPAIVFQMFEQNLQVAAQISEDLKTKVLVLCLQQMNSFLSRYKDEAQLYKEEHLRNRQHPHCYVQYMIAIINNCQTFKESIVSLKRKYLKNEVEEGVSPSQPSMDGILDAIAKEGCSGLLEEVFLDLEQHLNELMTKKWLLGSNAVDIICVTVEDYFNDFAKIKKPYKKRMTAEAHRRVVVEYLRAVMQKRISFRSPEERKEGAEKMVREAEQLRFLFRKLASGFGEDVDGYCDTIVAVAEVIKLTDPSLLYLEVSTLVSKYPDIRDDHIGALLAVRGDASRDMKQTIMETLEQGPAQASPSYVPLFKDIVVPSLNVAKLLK
Sequence of UniProt O14772 (O14772 whole entry, looked up): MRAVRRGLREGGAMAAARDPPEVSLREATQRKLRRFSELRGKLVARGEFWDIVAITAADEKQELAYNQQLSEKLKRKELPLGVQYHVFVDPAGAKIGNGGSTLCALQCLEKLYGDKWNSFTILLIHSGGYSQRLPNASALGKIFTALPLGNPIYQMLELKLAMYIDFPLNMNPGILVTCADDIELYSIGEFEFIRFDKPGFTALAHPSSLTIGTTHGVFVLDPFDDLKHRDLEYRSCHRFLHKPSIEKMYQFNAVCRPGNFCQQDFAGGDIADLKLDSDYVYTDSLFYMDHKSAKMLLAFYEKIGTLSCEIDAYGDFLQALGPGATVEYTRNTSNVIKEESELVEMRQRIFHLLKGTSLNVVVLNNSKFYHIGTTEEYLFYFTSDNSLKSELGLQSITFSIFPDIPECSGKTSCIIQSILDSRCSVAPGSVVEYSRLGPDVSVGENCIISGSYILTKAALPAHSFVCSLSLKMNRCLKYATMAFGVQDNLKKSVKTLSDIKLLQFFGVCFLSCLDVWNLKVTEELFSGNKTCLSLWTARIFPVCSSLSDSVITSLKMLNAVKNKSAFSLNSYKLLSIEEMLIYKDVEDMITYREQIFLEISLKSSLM
Sequence of UniProt Q9UPW0 (Q9UPW0 whole entry, looked up): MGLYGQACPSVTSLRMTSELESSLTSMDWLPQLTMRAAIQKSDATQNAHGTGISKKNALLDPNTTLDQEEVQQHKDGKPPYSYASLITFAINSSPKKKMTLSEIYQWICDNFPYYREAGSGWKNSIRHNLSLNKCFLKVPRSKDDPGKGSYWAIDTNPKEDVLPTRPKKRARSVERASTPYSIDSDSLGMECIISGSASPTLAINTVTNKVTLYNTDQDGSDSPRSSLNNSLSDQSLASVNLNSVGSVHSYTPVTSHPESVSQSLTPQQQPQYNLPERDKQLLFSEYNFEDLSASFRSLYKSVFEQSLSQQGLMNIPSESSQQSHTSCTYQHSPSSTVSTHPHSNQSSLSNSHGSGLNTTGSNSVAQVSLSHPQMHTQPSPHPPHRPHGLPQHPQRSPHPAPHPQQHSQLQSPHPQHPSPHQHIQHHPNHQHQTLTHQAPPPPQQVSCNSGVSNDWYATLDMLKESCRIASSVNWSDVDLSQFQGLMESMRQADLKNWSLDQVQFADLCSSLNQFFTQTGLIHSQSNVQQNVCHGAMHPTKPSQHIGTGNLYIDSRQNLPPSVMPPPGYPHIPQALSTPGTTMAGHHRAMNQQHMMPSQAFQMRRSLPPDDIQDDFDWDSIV
Sequence of UniProt Q56P03 (Q56P03 whole entry, looked up): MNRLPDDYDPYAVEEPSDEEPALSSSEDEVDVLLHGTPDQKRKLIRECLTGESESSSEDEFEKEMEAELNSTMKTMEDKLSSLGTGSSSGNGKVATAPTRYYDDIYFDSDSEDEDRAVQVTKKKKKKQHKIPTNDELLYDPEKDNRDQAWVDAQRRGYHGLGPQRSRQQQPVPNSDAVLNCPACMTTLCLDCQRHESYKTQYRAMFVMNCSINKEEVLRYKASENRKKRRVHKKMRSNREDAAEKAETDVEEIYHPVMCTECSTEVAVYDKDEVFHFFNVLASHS
Sequence of UniProt Q9Y613 (Q9Y613 whole entry, looked up): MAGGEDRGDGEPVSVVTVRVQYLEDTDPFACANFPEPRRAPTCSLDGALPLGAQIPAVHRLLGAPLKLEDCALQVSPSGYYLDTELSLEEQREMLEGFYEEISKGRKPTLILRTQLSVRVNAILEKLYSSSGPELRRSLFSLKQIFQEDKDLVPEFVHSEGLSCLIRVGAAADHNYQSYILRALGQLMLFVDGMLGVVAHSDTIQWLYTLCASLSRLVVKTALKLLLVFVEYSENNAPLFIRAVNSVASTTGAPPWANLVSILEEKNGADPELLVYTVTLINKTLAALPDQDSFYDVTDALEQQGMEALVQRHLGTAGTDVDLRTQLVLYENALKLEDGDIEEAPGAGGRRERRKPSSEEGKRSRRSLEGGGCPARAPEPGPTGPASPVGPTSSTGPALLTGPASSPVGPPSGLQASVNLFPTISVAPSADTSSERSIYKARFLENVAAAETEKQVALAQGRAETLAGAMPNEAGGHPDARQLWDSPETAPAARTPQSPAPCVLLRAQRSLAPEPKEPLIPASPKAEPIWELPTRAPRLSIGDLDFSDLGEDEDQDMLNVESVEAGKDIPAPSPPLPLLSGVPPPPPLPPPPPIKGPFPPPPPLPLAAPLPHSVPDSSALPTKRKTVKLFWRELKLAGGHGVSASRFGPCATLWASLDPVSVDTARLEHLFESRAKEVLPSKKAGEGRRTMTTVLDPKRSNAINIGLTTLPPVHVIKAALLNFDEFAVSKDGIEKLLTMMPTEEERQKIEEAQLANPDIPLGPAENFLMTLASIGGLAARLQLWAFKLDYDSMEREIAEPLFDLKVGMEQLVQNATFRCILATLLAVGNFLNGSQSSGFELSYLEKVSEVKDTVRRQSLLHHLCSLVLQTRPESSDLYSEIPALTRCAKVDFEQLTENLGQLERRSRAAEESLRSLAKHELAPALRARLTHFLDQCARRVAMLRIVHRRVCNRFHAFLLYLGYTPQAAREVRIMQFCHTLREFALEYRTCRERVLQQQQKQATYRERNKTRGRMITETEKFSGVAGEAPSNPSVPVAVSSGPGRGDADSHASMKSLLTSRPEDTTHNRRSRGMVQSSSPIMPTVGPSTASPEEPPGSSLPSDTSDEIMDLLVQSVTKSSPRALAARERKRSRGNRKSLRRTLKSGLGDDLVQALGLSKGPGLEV

Row | Target | log2 fold change [1] | log2 fold change [2] | log2 fold change [3] | log2 fold change [4] | log2 fold change [5]
1 | FPGT (UniProt O14772) | 0.007 | -0.003 | 0.07 | -0.006 | 0.104
2 | DUS2 (UniProt Q9NX74) | 0.037 | 0.018 | -0.018 | 0.055 | 0.116
3 | FCHO1 (UniProt O14526) | -0.026 | 0.066 | -0.025 | 0.009 | 0.027
4 | EAPP (UniProt Q56P03) | 0.008 | 0.048 | 0.137 | 0.029 | -0.079
5 | FHOD1 (UniProt Q9Y613) | -0.041 | 0.006 | 0.043 | 0.029 | 0.027
6 | EFCAB14 (UniProt O75071) | 0.099 | -0.074 | 0.088 | -0.014 | 0.013
7 | EPRS (UniProt P07814) | -0.005 | 0.002 | 0.003 | 0.043 | 0.016
8 | FREM2 (UniProt Q5SZK8) | 0 | 0.074 | 0.003 | -0.133 | -0.212
9 | FAM83A (UniProt Q86UY5) | 0.065 | -0.023 | 0.063 | 0.11 | -0.039
10 | EXOC6 (UniProt Q8TAG9) | -0.035 | -0.022 | -0.006 | 0.037 | 0.151
11 | FAM114A2 (UniProt Q9NRY5) | 0.073 | -0.002 | -0.027 | 0.019 | 0.035
12 | EPB41, A0A2R8Y783 | -0.056 | -0.031 | 0.142 | -0.131 | 0.033
13 | DUS3L (UniProt Q96G46) | 0.084 | -0.001 | 0.005 | -0.001 | 0.098
14 | EEF1AKMT4 (UniProt P0DPD7) | -0.061 | 0.027 | -0.036 | 0.017 | -0.063
15 | EWSR1 isoform 5 (UniProt Q01844) | 0.047 | -0.024 | -0.012 | 0.053 | 0.002
16 | FARSA (UniProt Q9Y285) | 0.028 | 0.171 | -0.003 | -0.028 | -0.009
17 | FDFT1 (UniProt P37268) | -0.045 | 0.268 (active) | 0 | 0.107 | -0.047
18 | FOXJ3 (UniProt Q9UPW0) | 0.004 | -0.072 | 0.013 | -0.021 | -0.026
19 | FASTKD2 (UniProt Q9NYY8) | -0.013 | 0.044 | 0.018 | 0.017 | 0.002
20 | EXOC3 (UniProt O60645) | -0.026 | -0.019 | 0.053 | -0.017 | 0.08
21 | FMNL1 isoform 3 (UniProt O95466) | 0.104 | -0.01 | 0.057 | 0.027 | 0.082
22 | GIGYF2 (UniProt Q6Y7W6) | 0.047 | -0.054 | 0.011 | -0.076 | 0.033
23 | FANCI (UniProt Q9NVI1) | -0.051 | -0.009 | 0.029 | 0.015 | 0.088
24 | GCN1 (UniProt Q92616) | -0.046 | 0.003 | 0.019 | 0.035 | 0.063
